Bioassay records from PubChem BioAssay.
MCF10A rereplic – induces DNA re-replication in MCF 10a normal breast cells; AID 624296; Potency, µM (series often up to 46.1 µM), without a hit: at the top dose activity, positive = re-replication, most hits filed as activators; MCF 10A DNA re-replication, Hoechst nuclear intensity, 48 h; 2.9% of 350,000 active; also: potency is read from the fitted curve at half-maximal effect; % of control where 0% means no effect; nearly all actives have a fitted effect of over 50% in size
VP16 counter – inhibits Gal4-VP16 luciferase reporter, ROR gamma counter-screen | AID 2546 | Drosophila S2 Gal4-VP16 UAS-luciferase, luminescence, 20 h | Potency, µM (series often up to 53.6 µM), without a hit: at the top dose activity, negative = inhibition, actives largely listed as inhibitors | 3.5% of 310,000 active;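 also: Gal4-VP16 expression switched on by copper sulfate through the metallothionein promoter; potency is read from the fitted curve at half-maximal effect; % is scaled to controls: 0 for no effect and ±100 for the full control effect; nearly all actives have a fitted effect of over 50% in size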
RORgamma inh – ROR gamma (mouse) transcription inhibition; P51450; Drosophila S2 Gal4-RORgamma UAS-luciferase reporter, 20 h; Potency, µM (top dose mostly 53.6 µM), without a hit: top-dose activity change, negative = inhibition, most hits filed as inhibitors; 5.4% of 310,000 active; also: potency is read from the fitted curve at half-maximal effect; % is scaled to controls: 0 for no effect and ±100 for the full control effect; nearly all actives have a fitted effect of over 60% in size
Target sequence (P51450 whole entry, looked up, the tested form may be a part): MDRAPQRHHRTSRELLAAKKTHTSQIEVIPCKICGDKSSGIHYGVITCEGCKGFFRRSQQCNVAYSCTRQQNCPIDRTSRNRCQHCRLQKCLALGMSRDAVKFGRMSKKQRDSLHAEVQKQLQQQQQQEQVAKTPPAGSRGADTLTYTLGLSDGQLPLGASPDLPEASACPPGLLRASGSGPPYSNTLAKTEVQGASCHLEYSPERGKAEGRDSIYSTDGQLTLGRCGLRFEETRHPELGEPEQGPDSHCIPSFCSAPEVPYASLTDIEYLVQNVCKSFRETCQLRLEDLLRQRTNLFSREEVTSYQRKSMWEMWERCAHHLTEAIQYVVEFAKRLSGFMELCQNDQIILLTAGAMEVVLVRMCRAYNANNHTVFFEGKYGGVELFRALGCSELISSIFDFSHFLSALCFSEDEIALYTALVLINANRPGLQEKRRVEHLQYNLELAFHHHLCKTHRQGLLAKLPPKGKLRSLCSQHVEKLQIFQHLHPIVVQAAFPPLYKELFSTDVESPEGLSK
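Luciferase reporter read in Schneider cells carrying Gal4-RORγ (mouse) and UAS-Photinus luciferase; cells given compound 1 h before 700 uM copper sulfate induction, then incubated 20 h at ambient temperature.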
Giardia kill – Giardia lamblia killing | AID 540267 | activity change, % at 7.66 µM, hits read low | Giardia lamblia trophozoite viability | 0.15% of 340,000 active; in the data active = activity change below about -80%; inconclusive = between about -30% and that limit;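 also: parasites exposed to compound for two days anaerobically before the ATP read; % is scaled to controls: 0 for no effect and ±100 for the full control effect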
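ATP-content bioluminescence gauges trophozoite survival. Cells (100/well) receive compound and incubate anaerobically for 48 hrs at 37 deg C; detection reagent follows for 15-30 min at room temperature.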
SW480 rerep – induces DNA re-replication in SW480 colon adenocarcinoma cells. SW480 DNA re-replication, Hoechst DNA content imaging, 48 h. Potency, µM (doses to about 46.1 µM), without a hit: at the top dose re-replication activation, usual class: activators. 1.8% of 340,000 active; also: potency is read from the fitted curve at half-maximal effect; % of control where 0% means no effect; nearly all actives have a fitted effect of over 55% in size
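First, 250 cells per well were seeded. Next, compound or vehicle (23 nL) was pinned in, plates sat 48 hr at 37 C. Finally Hoechst was added for 40 min before fluorescence scanning.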
Chronic BCR inh – blocks chronic active B-cell receptor signaling | ABC-DLBCL IkBa-CBG/CBR reporter, luminescence ratio, 4 h | 0.05% of 340,000 active | Potency, µM (titrated, usually from 46.1 µM), for inactives: at the top dose activity change, negative = inhibition, most hits filed as inhibitors; active = well fitted inhibition curve with a large enough effect in the signal ratio, with a control signal flat, not every such curve was filed as active; inconclusive = small, poorly fitted or top-dose-only effect, or effect the other way, or a change in a side signal; the % refers to the signal ratio;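 also: potency is read from the fitted curve at half-maximal effect; plate controls were basal doxycycline-induced cells for no effect and cells given 10 µM MG132 for full effect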
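Concentration-response series (up to 46 uM) were applied to TMD8 dual-reporter cells for 4 h at 37C with doxycycline. Green/red ratio, after filter-overlap correction, defined %Activity; red signal alone was normalised to basal cells and zero luminescence.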
Numbers without * were called inactive; u = inconclusive; x = no result given; [ ] = dose if it differs, or a comment. Rows were chosen to be rich in hits. Some 8.3% of all compounds tested hit in one or more screens of this group. Unless noted, calls follow the shape of the dose curve; as a rule, active = well fitted curve in the direction sought with a large enough effect; inconclusive = small, poorly fitted or top-dose-only effect, or another doubt; inactive = no such curve, though single readings can be large; an effect the other way counts as inactive or inconclusive.

SMILES | MCF10A rereplic | VP16 counter | RORgamma inh | Giardia kill | SW480 rerep | Chronic BCR inh
CC(Cc1ccccc1)NC(=S)CN1CCCC1=S (centres undefined) | -1.8% | u | 8.91µM* | -6.1 | -5.2% | 1.9%
CCCNC(=O)c1cccc(COCC(F)(F)C(F)F)c1 | u | 1.0% | -13.8% | 15.3 | u | u
CCCCN1C(=S)NC[C@@H]1Cc1cccc2ccccc12 | 2.4% | 11.2µM* | 3.16µM* | 4.7 | -2.5% | u
COc1ccc(NC(=O)c2cccnc2)c([N+](=O)[O-])c1 | u | -0.8% | -39.8% | 4.8 | 16.4µM* | -13.0%
O=S(=O)(NCc1ccc2c(c1)OCO2)c1cccc(S(=O)(=O)N2CCOCC2)c1 | 7.4% | 2.3% | 13.5% | -19.9 | -1.4% | -2.1%
O=c1c2ccccc2c(C=Nc2ccc(O)cc2)c(O)n1-c1nccs1 | u | -7.1% | -20.9% | -17.0 | -3.0% | 4.9%
CC(C)(C)C(=O)NC(=S)NNC(=O)c1ccncc1 | 3.6% | 0.3%[10 µM] | u | -17.9 | u | -3.8%
CC(OC(=O)c1cccc(-n2cnnn2)c1)C(=O)NCc1ccccc1 (centres undefined) | -0.8% | x | x | -13.6 | -71.5% | -11.2%
COc1cc2c(=O)n(CCC(=O)NCC3CCCO3)c(=O)n(CC(=O)Nc3ccc(C)cc3C)c2cc1OC (centres undefined) | u | 1.5% | -16.6% | 21.7 | -3.3% | 0.9%
COc1cccc(C(C(=O)NC(C)(C)C)N(CCc2ccccc2)C(=O)CCC(=O)Nc2cc(C)on2)c1OC (centres undefined) | -0.2% | -9.2% | 42.8% | 50.7 | 2.9% | 3.0%
CCN(CC)c1nc(C)c(C(=S)Nc2cc([N+](=O)[O-])ccc2Cl)s1 | 10.1% | -8.2% | 3.16µM* | 30.5 | 3.5% | u
Cc1ccc(N/C=C/C(=O)c2cccs2)cc1 | 1.6% | 8.91µM* | u | -25.1 | -3.7% | u
CC(NS(=O)(=O)c1ccc(N)cc1)C1CC2CCC1C2 (centres undefined) | 4.8% | 0.1% | -4.2% | 3.1 | -1.2% | -4.3%
Cc1ccccc1NC(=O)Cc1nc(COC(=O)c2cc(Br)ccc2O)cs1 | 16.4µM* | x | x | -1.7 | -6.1% | -4.5%
C/C(=N\NC(=S)NC(C)C)c1ccc(-n2ccnc2)cc1 | 10.9% | 6.31µM* | 5.62µM* | -8.5 | -5.7% | -2.0%
N#CCc1cnc2ccccc2n1 | -0.9% | -4.9% | -3.0% | 1.6 | 7.1% | u
O=C1C=C(N2CCOCC2)C2(CCCCC2)O1 | 8.1% | -26.7% | 11.2µM* | 8.2 | -14.4% | u
c1ccc(NC2=Nc3cccc4cccc2c34)cc1 | -39.2% | u | u | 22.5 | -2.5% | u
COCc1ccc(C(=O)Nc2cccc(S(=O)(=O)N(C)c3ccccc3)c2)cc1 | 18.5% | x | x | -16.1 | -4.1% | -0.2%
N#C/C(=C\c1ccc(-c2ccccc2)cc1)c1nc(-c2ccco2)cs1 | 23.1µM* | 4.3% | 1.0% | 1.2 | 1.0% | u
CC(=O)c1cccc(NC(=S)NC(=O)c2ccc(C)cc2Cl)c1 | 1.6% | 12.6µM* | 11.2µM* | 7.0 | -16.6% | 4.1%
COc1ccc(NS(=O)(=O)c2ccc(OC)c(N(C)S(=O)(=O)c3ccc(Cl)cc3)c2)cc1 | 2.6% | 11.2µM* | u | 18.6 | 8.8% | u
Cc1ccccc1CN(C)CC(=O)Nc1ccccc1-c1ccccc1 | 14.6µM* | u | 184.2% | 19.3 | 11.9% | u
Cc1ccc(S(=O)(=O)Nc2ccccc2/C=N/c2nc3ccccc3n2C)cc1 | 13µM* | -29.8% | -20.9% | 2.9 | 5.0% | u
COc1cc(CNc2ccc(N3CCCC3)cc2)cc(Cl)c1OC | 23.1µM* | 11.5% | -34.4% | -6.2 | u | u
SMILES | MCF10A rereplic | VP16 counter | RORgamma inh | Giardia kill | SW480 rerep | Chronic BCR inh
CCOc1ccc(OCc2cccc(C(=O)O)c2)cc1 | 4.3% | u | 1.58µM* | u | -4.7% | u
O=C(N/N=C/c1c(O)ccc2ccccc12)c1ccc(Br)o1 | u | 2.82µM* | 3.16µM* | -0.4 | 1.16µM* | 5.5%
Cc1cccc(NC(=S)NCc2ccc(F)cc2)c1C | 0.3% | 5.01µM* | 3.55µM* | 22.2 | -2.2% | 6.9%
O=C(NC(=S)Nc1ccccc1Br)c1cccnc1 | 6.2% | 17.8µM* | 10µM* | -26.2 | -11.2% | u
Cc1cc2occ(CC(=O)N(C)CC(=O)Nc3ccccc3Br)c2cc1C | 1.1% | x | x | -25.8 | -1.5% | -15.4%
CCN(C(=O)c1cc(S(=O)(=O)N2CCOCC2)cn1C)c1cccc(C)c1 | -3.5% | -2.0% | -40.0% | -1.2 | -1.4% | 0.1%
COc1ccc(/C=N\NC(=O)c2ccccc2Br)cc1COc1c(F)c(F)cc(F)c1F | 4.61µM* | u | u | 20.9 | u | u
S=c1nc(C2CCCCC2)n(-c2ccccc2)[nH]1 | u | -4.2% | 2.82µM* | -10.6 | -30.4% | 2.5%
CC(C)CC(NC(=O)C(CC(C)C)NC(=O)C(Cc1ccc(OCc2ccccc2)cc1)NC(=O)OC(C)(C)C)C(N)=O (centres undefined) | 0.6% | 2.0% | -3.5% | -0.2 | u | 9.2%
CCc1ccccc1NC(=S)NCc1ccc2c(c1)OCO2 | 3.8% | 11.2µM* | 6.31µM* | -1.8 | u | 2.0%
Nc1nonc1-n1nnc(C(=O)N/N=C/c2cccc(Cl)c2Cl)c1CN1CCCC1 | u | u | u | -0.9 | 20.6µM* | -5.0%
N#CC1=C(SCC(=O)c2ccccc2)NC2=C(C(=O)CCC2)C1c1ccco1 (centres undefined) | 8.91µM* | u | u | 2.2 | 14.6µM* | u
C=CCN1C(=O)/C(=c2\sc3nc(=O)c(Cc4ccccc4)nn3c2=O)c2ccccc21 | -0.2% | u | 11.2µM* | 3.7 | -7.1% | 8.7%
CC(C)(C)OC(=O)NCCCC[C@H](NC(=O)c1nc[nH]c1C(=O)N[C@@H](CCCCNC(=O)OC(C)(C)C)C(=O)OC(C)(C)C)C(=O)OC(C)(C)C | u | -9.0% | u | -18.1 | u | 7.6%
COc1ccccc1N1CCN(CC(=O)Nc2nccs2)CC1 | -1.2% | -5.8% | -6.3% | 2.5 | -12.6% | 1.3%
Cc1ccc(S(=O)(=O)N(C)C)cc1NC(=O)COC(=O)C1CC(=O)N(c2ccc3c(c2)OCCO3)C1 (centres undefined) | 2.1% | x | x | 6.6 | 7.4% | -9.6%
S=C(NCc1cccc(Cl)c1)NCc1ccco1 | u | u | -107.0% | -10.5 | u | 4.4%
